# Experimental data reported in the supplement of paper PMC7156485.
# ± gives the standard deviation of the averaged measurements.
# Legend:
# Details in all cases: concentration: 10 µM; 24 h
# HCC1569 [1] = assay: cell number relative to DMSO (% of DMSO); higher = more cells (less growth inhibition / toxicity)
# Summary of the method: (§1)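 In 384-well plates holding 800 HCC1569 or TDF cells per well in RPMI with 10% FBS, compounds were tested at 10 µM for 24 h at 37 °C in triplicate. Fixation used 3.7% formaldehyde. Staining used a rabbit anti-H1.0 antibody with an AlexaFluor 647 secondary, plus DAPI. Each value, H1.0 nuclear intensity or cell number, is a median of replicates shown as percent of the plate control, and HCC1569 values were smoothed for positional effects.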
# TDF [2] = assay: as above
# Summary of the method: as §1
# TDF [3] = assay: H1.0 immunofluorescence intensity relative to DMSO (% of DMSO); higher = stronger H1.0 induction, active = 120 or more
# Summary of the method: as §1
# HCC1569 [4] = assay: H1.0 immunofluorescence intensity relative to DMSO (% of DMSO); higher = stronger H1.0 induction, active = 140 or more
# Summary of the method: as §1
# 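Throughout, for H1.0 immunofluorescence intensity relative to DMSO: TDF is a line of transformed human dermal fibroblasts of mesenchymal origin.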
# 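Throughout, for cell number relative to DMSO: TDF denotes transformed human dermal fibroblasts of mesenchymal origin.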
SMILES,cell number (HCC1569 [1]),cell number (TDF [2]),H1.0 immunofluorescence intensity (TDF [3]),H1.0 immunofluorescence intensity (HCC1569 [4])
CC(=O)OC1CCC2(C)C(C1)C(OC(C)=O)CC1C2CC2C3CN4CC(C)CCC4C(C)C3CCC21O (stereo unspecified) [Diacetylkorseveriline],101,109,96.2 (inactive),95.1 (inactive)
COc1cc2c(c(OC)c1OC)-c1c(cc3c(c1OC)OCO3)CC(C)C(C)(O)C2OC(=O)c1ccccc1 (stereo unspecified) [Schisantherin A],106,95,98.5 (inactive),97.7 (inactive)
C#CCCCCCCCCCCCCCCCC(=O)O [17-Octadecynoic acid],102,99.7,92.5 (inactive),99.4 (inactive)
CC(C)n1cnc2c(NCc3ccccc3)nc(NCCO)nc21 [N9-Isopropylolomoucine],46,105,95 (inactive),314 (active)
COc1ccc(C2Sc3ccccc3N(CCN(C)C)C(=O)C2OC(C)=O)cc1.Cl (stereo unspecified) [Diltiazem hydrochloride],101,100,93 (inactive),98.3 (inactive)
O=C(Nc1ccc(N2CCOCC2)c(S(=O)(=O)Nc2ccccc2Cl)c1)c1ccncc1 [Chk2 Inhibitor],98.5,110,87.3 (inactive),99.5 (inactive)
NC(=O)c1ccc2nc(-c3ccc(Oc4ccc(Cl)cc4)cc3)[nH]c2c1 [Chk2 Inhibitor II],97.4,100,91.4 (inactive),132 (inactive)
C=C1CCC2C(C)(CO)C(O)CCC2(C)C1CC=C1C(=O)OCC1O (stereo unspecified) [Andrographolide],83.1,68.6,109 (inactive),113 (inactive)
CCCCCC=CCC1OC1C(O)C=CCC=CCCCC(=O)O (stereo unspecified) [Hepoxilin B3],102,95,95.2 (inactive),93.1 (inactive)
O=C(O)Cc1c[nH]c2ccccc12 [Indole-3-acetic acid],100,102,94.5 (inactive),84.8 (inactive)
CC(CN1CCC(Cc2ccccc2)CC1)C(O)c1ccc(O)cc1.Cl (stereo unspecified) [Ro 25-6981 hydrochloride],105,101,86.4 (inactive),96.6 (inactive)
"CCCCCC#CCC#CCC#CCC#CCCCC(=O)O [5,8,11,14-Eicosatetraynoic acid]",105,86.7,93.3 (inactive),103 (inactive)
C[N+]1(C)C2CC(OC(=O)C(O)(c3cccs3)c3cccs3)CC1C1OC12.[Br-] (stereo unspecified) [Tiotropium Bromide],105,97.1,95.7 (inactive),114 (inactive)
CCC(=O)Nc1ccc2ncnc(Nc3cccc(Br)c3)c2c1,89.4,105,93.1 (inactive),128 (inactive)
Cc1[nH]c2ccccc2c1CCNC(=O)c1cccs1 [N-[2-(2-methyl-1H-indol-3-yl)ethyl]-2-thiophenecarboxamide],102,95.5,97.1 (inactive),92.8 (inactive)
Cc1ccc(NC(=O)c2ccc(CN3CCN(C)CC3)cc2)cc1Nc1nccc(-c2cccnc2)n1 [Imatinib],101,101,107 (inactive),103 (inactive)
NS(=O)(=O)c1cc2c(cc1Cl)NC(C(Cl)Cl)NS2(=O)=O (stereo unspecified) [Trichloromethiazide],106,105,93.9 (inactive),110 (inactive)
CCOC(=O)[C@@H](N)CCC(=O)N[C@@H](CSCc1ccccc1)C(=O)N[C@@H](C(=O)OCC)c1ccccc1,97.6,100,92.9 (inactive),109 (inactive)
O=C(NCCCN1CCOCC1)c1cnn2c(-c3ccccc3)cc(-c3ccccc3)nc12,95.3,84.3,97.2 (inactive),119 (inactive)
CCCCCCCCCCOCCC(=O)O [4-Oxatetradecanoic acid],102,110,95.6 (inactive),103 (inactive)
CN(C)CCN1C(=O)c2ccccc2N(C)c2ccccc21 [Dibenzepine],102,112,97.7 (inactive),111 (inactive)
CNc1ncnc2c1ncn2C1OC(CO)C(O)C1O (stereo unspecified) [N6-Methyladenosine],95.6,106,93.9 (inactive),110 (inactive)
NC(C(=O)O)C(O)C(=O)O (racemic) [DL-threo-beta-hydroxyaspartic acid],101,110,96.7 (inactive),95.9 (inactive)
CN1CCN(C2=Nc3cc(F)ccc3Cc3ccccc32)CC1 [Fluperlapine],104,102,100 (inactive),118 (inactive)
COc1ccc(-c2cc(=O)c3c(O)cc(O)cc3o2)cc1O [Diosmetine],93.5,101,99.2 (inactive),114 (inactive)

SMILES,cell number (HCC1569 [1]),cell number (TDF [2]),H1.0 immunofluorescence intensity (TDF [3]),H1.0 immunofluorescence intensity (HCC1569 [4])
"CCC12CCCN3CCc4c(n(c5ccccc45)C(=O)C1)C32 (single isomer, unassigned; (-)) [(-)-Eburnamonine]",83.7,58.5,118 (inactive),113 (inactive)
CC(C)NCC(O)COc1cccc2ccccc12.Cl (racemic),101,91.5,98.8 (inactive),94.2 (inactive)
CC(C)(C)C(=O)Oc1ccc(S(=O)(=O)Nc2ccccc2C(=O)NCC(=O)[O-])cc1.O.[Na+],101,98.8,87.6 (inactive),108 (inactive)
CCOC(=O)C1=C(C)NC(C)=C(C(=O)OC)C1c1cccc(Cl)c1Cl (stereo unspecified) [Felodipine],102 ± 2.2,117.1 ± 0.85,86.3 (inactive),97.5 (inactive)
COc1ccc(CCN(C)CCc2ccc(OC)c(OC)c2)cc1OC.Cl [YS-035 hydrochloride],99.4,108,96.6 (inactive),98.3 (inactive)
O=C1c2ccccc2-n2c1nc1ccccc1c2=O [Tryptanthrin],96.9,53.6,101 (inactive),93.6 (inactive)
CCCC(CCC)C(N)=O [2-propylpentanamide],112,106,97 (inactive),95.6 (inactive)
CC1(C)CCCC2(C)C1CCC1(C)OC(=O)CC12 [(3aR)-(+)-Sclaerolide],99,105,92.9 (inactive),84.9 (inactive)
CC1=C(C(=O)O)N2C(=O)C(NC(=O)C(N)C3=CCC=CC3)C2SC1 (stereo unspecified) [Cephadrine],100,101,96.3 (inactive),88 (inactive)
NC(=O)N1c2ccccc2CC(=O)c2ccccc21 [Oxcarbazepine],103,108,93.7 (inactive),110 (inactive)
NCCS(=O)(=O)O [Taurine],98.1,112,96.4 (inactive),98.7 (inactive)
CCCCCCCCC=CCCCCCCCCCCCCCC(=O)O [15(Z)-Tetracosenoic acid],103,98.8,94.8 (inactive),99.1 (inactive)
CCCCCCCCCCCC=CCCCCC(=O)O [6(Z)-Octadecenoic acid],100,99.9,101 (inactive),97.5 (inactive)
Cl.Nc1ccn(C2OC(CO)C(O)C2O)c(=O)n1 [Cytosine-1-beta-D-arabinofuranoside hydrochloride],75.3,45.5,121 (active),100 (inactive)
COC(=O)[C@H](Cc1ccc([N+](=O)[O-])cc1)NC(=O)c1cccc2ccccc12 [methyl (2S)-2-(1-naphthoylamino)-3-(4-nitrophenyl)propanoate],92.4,95,100 (inactive),101 (inactive)
O=c1c(O)c(-c2cc(O)c(O)c(O)c2)oc2cc(O)cc(O)c12 [Myricetin],102 ± 3.7,101 ± 3.9,88.4 (inactive),91.7 (inactive)
CN1C2CCCC1CC(NC(=O)c1nn(C)c3ccccc13)C2 (stereo unspecified) [Granisetron],93.7,93.9,104 (inactive),102 (inactive)
CNC1C(OC2C(OC3C(O)C(O)C(N=C(N)N)C(O)C3N=C(N)N)OC(C)C2(O)C=O)OC(CO)C(O)C1O (stereo unspecified) [Streptomycin],105,103,96.7 (inactive),89 (inactive)
COc1ccc(S(=O)(=O)N2CCC[C@H]2C(=O)Nc2cc(C)cc(C)c2)cc1,101,113,95.5 (inactive),102 (inactive)
O=C(O)CN(CCN(CC(=O)O)CC(=O)O)CCN(CC(=O)O)CC(=O)O [Diethylenetriaminepentaacetic acid],95.4,104,95.1 (inactive),94.6 (inactive)
CCC(=O)c1ccc2c(c1)N(CCCN(C)C)c1ccccc1S2.Cl [Propionylpromazine hydrochloride],97.4,97.1,104 (inactive),117 (inactive)
CC1=C(C(=O)Nc2cc3cn[nH]c3cc2F)C(c2ccc(C(F)(F)F)cc2)CC(=O)N1 (stereo unspecified),113,98.5,87.8 (inactive),107 (inactive)
Cc1nc2sccn2c(=O)c1CCN1CCC(=C(c2ccccc2)c2ccc(F)cc2)CC1 [Diacylglycerol kinase inhibitor I],87.2,111,96 (inactive),118 (inactive)
"CC(C)(C)C1(O)CCN2CC3c4ccccc4CCc4cccc(c43)C2C1.Cl (single isomer, unassigned; (+)) [(+)-Butaclamol hydrochloride]",54,49.9,126 (active),251 (active)
